G9a inh: G9a (human) methyltransferase inhibition; G9a H3K9 monomethylation, AlphaScreen, 2 h; actives 8.8% (n = 350,000); Potency, µM (series often up to 102 µM), for inactives: top-dose activity, negative = inhibition, usual class: inhibitors; Q96KQ7; note: potency is the fitted concentration of half-maximal effect; % is set by controls: 0 for no effect and ±100 for the full control effect; nearly all actives have a fitted effect of over 75% in size
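Enzyme 20 nM + cpd, 15 min RT; add b-H3K9 pep 500 nM / SAM 20 uM; 2 h RT; anti-H3K9me1 Ab 0.5 ug/mL + SA donor / anti-rabbit acceptor beads 20 ug/mL each, 10 min; AlphaScreen read.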
BAZ2B inh: BAZ2B (human) inhibition; AlphaScreen BAZ2B-H3K14Ac peptide displacement; Potency, µM (top dose mostly 114 µM), for the others: at the highest dose activity change, negative = inhibition, actives largely listed as inhibitors; actives 4.4% (n = 360,000); AID 504333; note: potency is the fitted concentration of half-maximal effect; % is set by controls: 0 for no effect and ±100 for the full control effect; nearly all actives have a fitted effect of over 60% in size
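Protein-peptide AlphaScreen: BAZ2B 50 nM, b-H3K14Ac 50 nM, 1x PBS pH 7.4 + 0.01% Tween-20. Preincubation 30 min RT; cpd 30 min RT (top 110 uM); beads 20 min RT, light-protected.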
JMJD2A Tudor inh: inhibitors of human JMJD2A Tudor domain; O75164; AlphaScreen JMJD2A-Tudor / H3K4me3 peptide binding; Potency, µM (top dose mostly 114 µM), inactives show top-dose activity change, negative = inhibition, usual class: inhibitors; actives 4.4% (n = 390,000); AID 504339; note: potency is the fitted concentration of half-maximal effect; % is set by controls: 0 for no effect and ±100 for the full control effect; nearly all actives have a fitted effect of over 50% in size
Target sequence (O75164 whole entry, looked up, the tested form may be a part): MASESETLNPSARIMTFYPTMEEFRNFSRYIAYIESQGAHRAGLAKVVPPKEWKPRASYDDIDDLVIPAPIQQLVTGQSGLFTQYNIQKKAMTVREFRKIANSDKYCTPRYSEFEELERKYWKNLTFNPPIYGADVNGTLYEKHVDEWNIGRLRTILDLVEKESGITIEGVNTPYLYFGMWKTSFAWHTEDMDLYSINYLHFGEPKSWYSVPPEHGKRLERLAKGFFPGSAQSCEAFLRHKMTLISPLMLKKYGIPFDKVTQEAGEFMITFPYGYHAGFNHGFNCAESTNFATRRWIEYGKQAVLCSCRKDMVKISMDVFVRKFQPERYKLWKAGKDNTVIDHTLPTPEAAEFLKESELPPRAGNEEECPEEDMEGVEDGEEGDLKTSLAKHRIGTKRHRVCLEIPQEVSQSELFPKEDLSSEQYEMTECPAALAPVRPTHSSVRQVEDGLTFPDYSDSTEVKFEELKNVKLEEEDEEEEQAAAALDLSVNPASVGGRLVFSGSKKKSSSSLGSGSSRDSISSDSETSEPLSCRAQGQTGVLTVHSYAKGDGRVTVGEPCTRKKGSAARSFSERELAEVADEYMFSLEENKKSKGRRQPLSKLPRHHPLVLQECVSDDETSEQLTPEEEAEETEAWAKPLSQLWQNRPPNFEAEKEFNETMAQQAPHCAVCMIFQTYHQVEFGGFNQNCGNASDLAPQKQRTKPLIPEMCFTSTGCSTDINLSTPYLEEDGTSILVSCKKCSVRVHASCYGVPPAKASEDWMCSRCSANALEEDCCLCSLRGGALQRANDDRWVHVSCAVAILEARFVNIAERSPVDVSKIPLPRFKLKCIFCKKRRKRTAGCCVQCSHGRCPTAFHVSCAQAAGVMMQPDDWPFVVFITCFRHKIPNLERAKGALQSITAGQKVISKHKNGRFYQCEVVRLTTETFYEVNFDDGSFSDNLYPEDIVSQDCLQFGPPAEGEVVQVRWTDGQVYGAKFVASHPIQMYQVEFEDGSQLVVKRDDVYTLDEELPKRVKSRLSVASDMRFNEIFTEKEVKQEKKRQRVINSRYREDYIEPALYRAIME
PI5P4Ka inh: blocks human PI5P4K alpha kinase activity. P48426. PI5P4Kalpha enzyme, ADP-Glo luminescence, 60 min; active compounds read low. max response, %. actives 1.2% (n = 330,000). AID 652105; active = max response of -50% or lower; inconclusive = between -30% and -50%; inactive = -30% or higher; note: value at the top dose of about 77 µM; % is set by controls: 0 for no effect and ±100 for the full control effect
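qHTS, 1536-well: enzyme/substrate mix, compound by pin tool, 5 microM ATP final; RT 60 min; ADP-Glo reagents 1 (45 min) then 2 (30 min); luminescence.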
PLK1 PBD inh: blocks phosphopeptide binding to human PLK1 polo-box domain; AID 720504; Potency, µM, for the others: max response, negative = inhibition, actives largely listed as inhibitors; actives 2.8% (n = 360,000); Plk1 PBD binding of FITC phosphopeptide, fluorescence polarization; note: potency is the fitted concentration of half-maximal effect; series mostly up to about 57 µM; % is set by controls: 0 for no effect and ±100 for the full control effect; nearly all actives have a fitted effect of over 65% in size
HP1b chromo inh: HP1-beta chromodomain-methylated histone interaction inhibition. actives 0.56% (n = 390,000). P83916. AID 540317. Potency, µM (doses to about 114 µM), for inactives: at the highest dose activity change, negative = inhibition, usual class: inhibitors. AlphaScreen HP1-beta / biotin-H3K9me3 peptide binding; note: potency is the fitted concentration of half-maximal effect; nearly all actives have a fitted effect of over 70% in size
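Compound inhibition of the preformed complex between 50 nM HP1-beta and 50 nM biotinylated H3K9me3 peptide was read by AlphaScreen. Buffer was PBS pH 7.4 with 0.01% Tween-20. Incubations ran 30 min at room temperature, with 10 ug/mL donor/acceptor beads.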
The depositor's hits bear a star; ? = inconclusive; / = no result given; [ ] = another dose, or the depositor's remark. Sampled rows, rich in hits. Any-hit rate of the full collection: about 12%. Unless noted, calls come from the whole dose curve; as a rule, active = well fitted curve in the direction sought with a large enough effect; inconclusive = small, poorly fitted or top-dose-only effect, or another doubt; inactive = no such curve, though single readings can be large; an effect the other way counts as inactive or inconclusive.

SMILES	G9a inh	BAZ2B inh	JMJD2A Tudor inh	PI5P4Ka inh	PLK1 PBD inh	HP1b chromo inh
O=C(Nc1ccc(S(=O)(=O)Nc2cnc3ccccc3n2)cc1)c1ccc(Br)o1	45µM*	0%	-18%	/	-8%	16%
CCN1/C(=C\c2ccc3cc(C)ccc3[n+]2CC)Sc2cc(C)c(C)cc21	20µM*	/	?	-12	0%	?
CCn1nnc(NC(=O)c2ccc(C(C)(C)C)cc2)n1	18%[59 µM]	39%	-8%[57.1 µM]	-4	-12%	63%
COc1cc(C(=O)Nc2ccc(S(=O)(=O)N(C)c3ccccc3)cc2)cc(OC)c1OC	10%[59 µM]	-6%	-12%	-5	2%	21%
Cc1cccc(CNC(=O)c2cnc3c(-c4cccc(C)c4)c(C)nn3c2C)c1	41%[59 µM]	1%	-23%	/	/	12%
O=C(COC(=O)CNC(=O)c1ccccc1)NC(=O)NC1CCCCC1	/	/	-12%	1	-6%	17%
Cc1cccc(CS(=O)(=O)Cc2ccc(C(=O)NC(C)c3ccccc3)o2)c1 (centres undefined)	8%[59 µM]	-12%	-6%	-1	-13%	74%
C=CCn1c(-c2cccc(OC)c2)n[nH]c1=S	7.1µM*	7%	11µM*	0	-3%	3%
O=C(CCc1ccccc1)NC1CCCc2ccccc21 (centres undefined)	11%	2%	-14%	-16	-11%	34%
CC(O)CN(Cc1cccc(Cl)c1)CC(C)O (centres undefined)	?	56µM*	3.5µM*	/	-1%	-25%
Cc1nc(N)sc1C(=O)N1N=N1	8.9µM*	-14%	?	3	?	6%
O=[N+]([O-])c1ccc(/C=N\N2CCN(c3ccc(Cl)cc3)CC2)cc1	-31%	1%	-5%	4	-4%	40%
Cc1ccccc1OCC(=O)Nc1ccccc1-c1ccccc1NC(=O)COc1ccccc1C	50µM*	-8%	-10%	-2	-9%	17%
CC1CCCC(NC(=O)CN(C)CC(=O)Nc2ccc(F)cc2)C1C (centres undefined)	-2%[0.501 µM]	7%	0%	-1	4%	40%
CC1=C(C)/C(=N\OS(=O)(=O)c2ccc(C)cc2)C=CC1=O	20µM*	25µM*	56µM*	-4	?	?
C/C=C/C(=O)Nc1cccc(C2=NOC3(C2)C[C@H](C(N)=O)N(C(=O)/C=C/C)C3)c1 (some centres undefined)	-3%[59 µM]	0%	-15%	0	-12%	23%
Cc1noc(C)c1COC(=O)CCN1c2ccccc2Sc2ccccc21	4%[59 µM]	2%	?	2	21µM*	-14%
Cc1ccc(C(=O)NCC(=O)Nc2ccc(Cl)cc2)s1	/	/	-12%	-4	-2%	16%
O=C(COc1ccccc1F)Nc1nnc(-c2ccncc2)s1	71µM*	-34%	20µM*	/	-15%	21%
C=CCNCCCCOc1cccc(Br)c1	/	32µM*	0.71µM*	-12	-15%	?
O=S1(=O)N=C(N(Cc2cccs2)c2ccc(O)cc2)c2ccccc21	/	-23%	-27%	-2	-19%	5%
NCCN	32%[59 µM]	/	/	/	/	/
C#CCOCCOCCOCCNc1nc(N2CCN(C(=O)[C@H]([C@@H](C)CC)n3cc(CCCCN)nn3)CC2)nc(N2CCN(C(=O)[C@H](C)n3cc(CCC(=O)O)nn3)CC2)n1	79µM*	?	-20%	-1	-2%	7%
O=C(NNc1c2ccccc2nc2ccccc12)c1cccc(O)c1	?	35µM*	45µM*	-1	-2%	?
NNc1ccc(Cl)c(C(=O)O)c1	1.3µM*	-37%	-1%[11.4 µM]	-14	30µM*	39%
SMILES	G9a inh	BAZ2B inh	JMJD2A Tudor inh	PI5P4Ka inh	PLK1 PBD inh	HP1b chromo inh
O=C(Cc1ccccc1)Nc1ccc(S(=O)(=O)N2CCCC2)cc1	-38%	-6%	-2%	1	-8%	2%
C=CCN(CC=C)CCOc1cc(C)ccc1[N+](=O)[O-]	10µM*	22µM*	?	-3	-3%	28µM*
Cc1ccc(S(=O)(=O)Cc2ccc(C(=O)N3CCN(Cc4ccccc4)CC3)o2)cc1	45µM*	50µM*	/	/	/	/
CCC1CCCCN1S(=O)(=O)c1ccc(C(=O)Nc2sc3c(c2C(=O)NC)CCC3)cc1 (centres undefined)	3%[59 µM]	2%	-19%	/	/	6%[57 µM]
COc1ccc(NC(=S)Nn2cnnc2)c(OC)c1	5µM*	?	?	-19	21µM*	?
COc1cc(OC)c2c(-c3ccccc3)cc(=O)oc2c1C(CC(=O)N1CCOCC1)c1ccc2c(c1)OCO2 (centres undefined)	5%[59 µM]	-29%	?	1	2%	1%
COc1cc(/C=C/C(O)=C/C(=O)/C=C/c2ccc(O)cc2)ccc1O	-3%[0.501 µM]	?	?	?	40%	5%
O=C(CCc1ccccc1)NNC(=S)NC(=O)c1ccccc1	4.5µM*	2%[57.1 µM]	28µM*	/	27µM*	-4%
N#Cc1cccc(NC(=O)N2CC[C@@]3(CCCN(C(=O)c4cccc(F)c4)C3)C2)c1	2%[12.7 µM]	/	/	/	/	/
O=C(CSc1nnc(-c2ccc(S(=O)(=O)N3CCCC3)cc2)o1)NCc1ccco1	?	50µM*	-28%	/	-11%	46%
COc1ccc(N2CCN(c3oc(Cc4ccccc4)nc3C#N)CC2)cc1	?	8.9µM*	20µM*	/	-2%	-58%
O=[N+]([O-])c1ccccc1/C=C/C=N/n1c(-c2ccc(Cl)cc2)n[nH]c1=S	6.3µM*	?	?	-17	?	-19%
COc1ccc2c(c1)sc1ncc(C(=O)NCc3ccc(Cl)cc3)c(=O)n12	-2%[59 µM]	2%	16%	/	/	54%
COc1cccc(C(c2sc3nc(-c4ccco4)nn3c2O)N2CCN(c3ccccc3F)CC2)c1 (centres undefined)	?	?	?	/	/	-4%
CCN=C1SC(CC(=O)NC2CCCCC2)C(=O)N1CC (centres undefined)	6%[59 µM]	8%	-2%	/	-2%	29%
COc1ccc(C(=O)/C=C/C(=O)N(Cc2ccccc2)C(C(=O)NC2CCCCC2)c2ccncc2)c(O)c1 (centres undefined)	4%[59 µM]	?	-30%	-5	-5%	15%
Cc1ccc(S(=O)(=O)Nc2c(O)ccc3ccccc23)cc1	/	/	?	-27	6.7µM*	?
COc1cc(C)ccc1OCc1cc(C(=O)N2CCCCCC2)no1	/	24%	16µM*	7	27µM*	29%
S=c1[nH]c(-c2ccccc2)cn1/N=C/c1ccccc1Br	2.5µM*	?	-27%	-7	-17%	-11%
Cc1nc(N)c(C#N)c(-c2ccc3c(c2)OCO3)c1C	17%[59 µM]	-22%	2%	0	0%	37%
CCCCCNC(=O)C(C#N)c1nc2ccccc2nc1N1CCCC1 (centres undefined)	?	-11%	-13%	4	-26%	64%
